High-throughput results as filed in PubChem BioAssay.
Only some compounds are listed: those with a hit (about 2.5% of all), similar ones and a draw of the others.
SUMO HTRF inh: inhibitors of human SUMOylation (UBC9) | 0.36% of 290,000 active | inhibition, % at 35 µM | HTRF SUMOylation assay, SAE1/SAE2 + UBC9, in vitro | AID 2006; in the data active = inhibition above about 50%, passing the limit was not always enough
G6PDH CS: L. mesenteroides G6PDH inhibition counter-screen. Purified L. mesenteroides G6PDH, diaphorase/resazurin coupled fluorescence, 45 min. inhibition, % at 5 µM. 0.12% of 200,000 active; in the data active = inhibition above about 50%
PHOSPHO1 block: PHOSPHO1 (human) inhibition; Q8TCT1; recombinant PHOSPHO1, absorbance phosphatase assay; inhibition, % at 13.3 µM; 1.1% of 290,000 active; AID 1565; in the data active = inhibition above about 60%
p97 ATPase inh: inhibitors of human p97 ATPase. P55072. inhibition, % at 8 µM. 0.42% of 220,000 active. recombinant p97 ATPase, Kinase-Glo ATP luminescence, 3 h; in the data active = inhibition above about 15%;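 note: 0% = DMSO vehicle and 100% = wells lacking enzyme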
Target sequence (P55072 whole entry, looked up): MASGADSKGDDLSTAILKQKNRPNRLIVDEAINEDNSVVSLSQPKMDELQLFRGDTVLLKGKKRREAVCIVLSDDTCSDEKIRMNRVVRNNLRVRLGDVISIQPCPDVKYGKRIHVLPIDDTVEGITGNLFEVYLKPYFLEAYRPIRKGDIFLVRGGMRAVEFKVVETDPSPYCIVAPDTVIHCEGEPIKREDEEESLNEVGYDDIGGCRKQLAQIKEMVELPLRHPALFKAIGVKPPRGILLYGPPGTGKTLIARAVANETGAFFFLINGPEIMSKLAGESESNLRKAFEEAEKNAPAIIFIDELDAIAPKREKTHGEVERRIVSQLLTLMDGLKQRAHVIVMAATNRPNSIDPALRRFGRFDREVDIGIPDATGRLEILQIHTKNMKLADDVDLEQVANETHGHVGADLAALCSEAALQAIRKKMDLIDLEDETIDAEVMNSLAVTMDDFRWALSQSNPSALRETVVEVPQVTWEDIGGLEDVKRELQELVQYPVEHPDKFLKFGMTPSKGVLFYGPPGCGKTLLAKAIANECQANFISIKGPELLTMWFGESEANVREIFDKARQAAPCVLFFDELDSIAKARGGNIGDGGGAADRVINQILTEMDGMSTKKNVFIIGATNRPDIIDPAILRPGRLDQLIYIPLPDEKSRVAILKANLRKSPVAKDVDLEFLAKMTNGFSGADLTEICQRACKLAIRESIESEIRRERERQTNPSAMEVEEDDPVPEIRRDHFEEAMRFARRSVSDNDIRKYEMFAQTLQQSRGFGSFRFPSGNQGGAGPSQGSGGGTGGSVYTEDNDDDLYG
M18AAP inhibitor: PfM18AAP enzyme inhibition. recombinant PfM18AAP, H-Glu-NHMec fluorogenic cleavage. inhibition, % at 7.35 µM. 1.2% of 290,000 active. AID 1822;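 active = inhibition above the campaign mean inhibition over all tested compounds plus 3 SD, cut at about 28% in these data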;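 note: 0% = plate median of test compound wells and 100% = 2 mM ZnCl2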
HDAC3 inh: inhibitors of human histone deacetylase 3 | inhibition, % at 8.3 µM | 0.15% of 320,000 active | recombinant HDAC3, fluorogenic peptide/trypsin coupled, fluorescence | O15379; in the data active = inhibition above about 26%, passing the limit was not always enough
An asterisk follows results filed as active; x = no result shown.

SMILES | SUMO HTRF inh | G6PDH CS | PHOSPHO1 block | p97 ATPase inh | M18AAP inhibitor | HDAC3 inh
COc1ccc(/C=N/N=C/c2ccc(OC)c(OC)c2)cc1OC | 2.3 | -2.1 | 15.7 | 2.0 | -4.3 | 8.3
COCC(=O)n1nc(NCc2ccc(OC)cc2)nc1NCc1ccc(OC)cc1 | 8.0 | 0.6 | -27.1 | -7.1 | 28.1* | 3.7
O=C(CSc1ncn(-c2ccccc2)n1)Nc1ccc2c(c1)OCO2 | 31.2 | 13.1 | 81.5* | 2.0 | 4.5 | 3.4
O=[N+]([O-])c1cc2c(cc1/C=N/n1c(-c3ccccn3)n[nH]c1=S)OCO2 | 81.7 | 9.4 | 73.5* | 1.1 | 16.9 | 6.2
Cc1oc2c(c1C(=O)c1ccc(Cl)cc1)C(=O)C(=O)c1ccccc1-2 | 71.0* | 60.1* | 27.4 | 3.2 | 0.5 | x
CCN(CC)CCN(Cc1cc2cc3c(cc2[nH]c1=O)OCO3)C(=S)NCC1CCCO1 (centres undefined) | 2.2 | 6.0 | 11.9 | 3.3 | 28.2* | -16.7
COc1ccc(C2CC(c3ccc(Cl)cc3Cl)Nc3nc(N)nn32)cc1 (centres undefined) | -17.7 | 20.0 | 70.5* | -0.8 | -0.4 | 2.0
CC1(C)C(=O)Nc2ccccc2N1C(=O)COC(=O)COc1ccc(C#N)cc1 | 12.3 | x | 24.0 | x | -9.4 | 1.6
CC1=C(CC(=O)c2ccc(Cl)cc2)C(=O)c2ccccc2C1=O | 23.9 | 56.0* | 7.1 | 5.6 | 6.8 | 10.9
COc1ccc(CC(=O)NCC2(c3ccc(OC)c(OC)c3)CCOCC2)cc1 | 14.5 | 2.8 | 10.7 | 2.4 | -6.1 | -0.1
CN(C)c1cc(N/N=C\c2ccccc2)nc(N(C)C)n1 | x | 53.6* | -4.6 | -3.3 | 10.2 | 12.8
COc1ccc(CCC(=O)Nc2ncc(C)s2)cc1 | 13.0 | x | 28.6 | x | 4.1 | 1.5
C=CCSc1nnc2c(n1)OC(C)=Nc1ccc(Br)cc1-2 | 10.1 | 14.7 | -143.9 | 3.2 | 2.6 | 0.5
O=C(/C=C/Nc1nccs1)C(F)(F)Cl | 14.5 | 13.7 | 24.5 | 3.4 | 8.2 | 54.0*
O=C(O)c1ccc(N/N=C/c2ccc(-c3ccc(Br)cc3)o2)cc1 | 20.9 | x | 28.0 | x | 7.3 | -0.5
CCN(CC)S(=O)(=O)c1ccc(NC2=NS(=O)(=O)c3ccccc32)cc1 | 20.3 | 2.5 | 1.7 | 1.9 | 4.0 | -2.2
CC(=O)N1CCc2cc(Br)cc(S(=O)(=O)NCCCN(C)Cc3ccccc3)c21 | 19.5 | x | 35.9 | x | -3.1 | 1.4
N#CC1(NC(=O)CSc2nnc(-c3ccccc3F)o2)CCCCC1 | x | x | x | x | x | 0.0
O=C1NC(=O)/C(=C/c2cccc3ccccc23)S1 | 11.7 | x | 19.1 | x | -0.7 | 0.6
Cc1cc(NC(=O)CCSc2ccc(Cl)cc2)no1 | -0.1 | 6.6 | 61.8* | -1.1 | 3.9 | -1.0
Cc1ccc(NC(=O)Nc2ccon2)cc1Cl | -3.4 | x | 46.5 | x | -0.4 | 1.4
Oc1ccc(/C=N/NC(=S)Nc2cccnc2)cc1O | 24.4 | 30.6 | 3.2 | 7.3 | 60.2* | 10.8
O=C(Nc1ccccn1)C(=O)Nc1ccccn1 | 13.1 | x | -9.9 | -4.6 | 4.2 | x
O=c1nc2s/c(=C\c3ccc(-c4ccccc4[N+](=O)[O-])o3)c(=O)n2nc1-c1ccccc1 | 30.4 | 31.9 | 74.2* | 3.7 | 15.1 | x
N#CCCn1c(=S)[nH]c2ccccc21 | 8.5 | 0.6 | 88.1* | 5.2 | 6.1 | -2.6
SMILES | SUMO HTRF inh | G6PDH CS | PHOSPHO1 block | p97 ATPase inh | M18AAP inhibitor | HDAC3 inh
Cc1cc2c(C)nc(N/N=C/c3ccc([N+](=O)[O-])cc3)nc2o1 | 29.6 | -31.9 | -1.3 | 0.0 | 30.3* | -4.9
O=C(COC(=O)c1ccc([N+](=O)[O-])cc1)Nc1ccccc1C(=O)NC1CC1 | x | x | x | x | x | -1.1
CC(OC(=O)Cn1[nH]c(=O)c2ccccc2c1=O)C(=O)c1ccccc1 (centres undefined) | 17.6 | x | 42.7 | x | 3.2 | 7.6
O=C(CN1C(=O)NC2(CCCCCC2)C1=O)c1cccs1 | x | x | x | x | x | -3.3
Cc1onc(-c2ccccc2Cl)c1C(=O)N1CCC(C)CC1 | 16.5 | x | 31.9 | x | 0.8 | 3.4
CCOc1cc(C2C3=C(CC(C)(C)CC3=O)N(CCCOC)C3=C2C(=O)CC(C)(C)C3)ccc1O | 1.4 | x | -0.6 | x | 31.2* | 1.7
CCCCSc1nnc2c(n1)OC(C(=O)c1ccccc1)Nc1ccccc1-2 (centres undefined) | 17.1 | -4.2 | 90.2* | 0.1 | 12.0 | x
CCc1cc(CNC(=O)c2ccc(OC3CCN(C(C)=O)CC3)c(OC)c2)on1 | 14.5 | x | 67.0* | x | 5.9 | -1.3
COc1cccc(CN(C)C(=O)c2csc3c2CCCC3)c1OC | 7.9 | 4.8 | 21.0 | 1.2 | 0.9 | 4.1
O=[N+]([O-])c1cc2c(cc1/C=N/n1c(-c3ccccc3)n[nH]c1=S)OCO2 | 0.2 | -2.8 | 106.0* | 0.2 | 13.7 | -10.3
CCOc1ccc(C(=O)NCC(=O)OCc2cc([N+](=O)[O-])cc3c2OCOC3)cc1OCC | 24.2 | -7.3 | -2.1 | -1.7 | -1.1 | -0.4
CCCCCOc1ccc(/C=c2\sc3nc(=O)c(-c4ccccc4)nn3c2=O)cc1OC | 19.7 | -16.4 | -0.8 | -3.0 | -7.9 | -5.3
Cc1ccc(S(=O)(=O)N(C)c2ccc(OCC(=O)Nc3ccc(C(=O)N(C)C)cc3)cc2)cc1C | x | x | x | x | x | -1.4
OCCC1CN(Cc2ccc3c(c2)CCO3)CCN1C1CCCC1 (centres undefined) | 10.5 | 21.8 | 32.3 | 2.8 | 0.3 | -2.8
COc1ccc(CC(=O)NNC(=S)Nc2ccc(Br)cc2)cc1 | -77.8 | 0.6 | 97.6* | 1.3 | 3.7 | 6.6
Nc1c(C(=O)OCC(=O)NCc2ccccc2)[nH]c(=O)[nH]c1=O | 11.2 | x | 12.9 | 11.0 | 4.8 | x
CCOC(=O)C1CCCN(Cc2cccs2)C1 (centres undefined) | 4.7 | -10.6 | 73.4* | 0.1 | 8.9 | 3.7
N#Cc1ccc(Oc2ccc(S(=O)(=O)N3CCOCC3)cn2)cc1 | x | x | x | x | x | -1.2
FC(F)(F)c1cc(-c2ccccc2)nc(N2CCOCC2)n1 | 4.9 | 10.3 | 74.5* | -3.2 | 0.3 | 6.4
COc1ccc(Cl)cc1C(=O)Nc1cccnc1Cl | -12.9 | x | 39.5 | x | 7.7 | -9.5
CC1=Nc2nc(N3CCCCC3)c(C#N)c3c4c(nc(c23)N1)N(c1ccc(C(C)C)cc1)C(=O)C4 | 59.7* | 12.5 | 1.5 | 8.7 | -1.2 | 3.5
CCOC(=O)c1sc(NNC(=O)c2ccc(F)cc2)nc1C | -8.3 | x | 15.9 | 2.9 | 28.2* | 1.4
